Data as given in ChEMBL document CHEMBL1157539, “Thousands of chemical starting points for antimalarial lead identification” (Nature, 2010).

Columns and labels:
Type in all cases: functional
Plasmodium falciparum [1] = experiment: GSK_TCMDC: Inhibition of Plasmodium falciparum 3D7 in whole red blood cells, using parasite LDH activity as an index of growth. Test compounds present at 2uM
Plasmodium falciparum [2] = experiment: GSK_TCMDC: Inhibition of Plasmodium falciparum Dd2 in whole red blood cells, using parasite LDH activity as an index of growth. Test compounds present at 2uM
HepG2 = experiment: GSK_TCMDC: Percent inhibition of human HepG2 cell line. Test compounds present at 10uM.

Row | SMILES | Inhibition (Plasmodium falciparum [1]) | Inhibition (Plasmodium falciparum [2]) | Inhibition (HepG2)
1 | CCNc1cc(C(=O)N[C@@H](Cc2ccccc2)[C@H](O)CN[C@H]2CCc3ccccc32)cc(N2CCCC2=O)c1 | 98% | 99% | 8%
2 | CN(C)c1ccc(CN2CCCCC(NC(=O)c3cc(-c4ccccc4F)cs3)C2)cc1.O=C(O)C(F)(F)F (stereo not given) | 100% | 28% | 13%
3 | CCOc1c(OC)ccc2c1CCN(CCN1CCC(CNC(=O)c3ccc(-c4ccc(C(F)(F)F)cc4)cc3)CC1)C2 | 100% | 21% | 54%
4 | COc1ccc(NS(=O)(=O)c2ccc(C(=O)Nc3ccc(OC(F)(F)F)cc3)cc2)cc1N1CCN(CC2CC2)CC1.O=C(O)C(F)(F)F | 89% | 0% | 18%
5 | Fc1ccc(-c2cncc(-c3ccc(F)cc3)n2)cc1 | 99% | 94% | 7%
6 | COc1ccc(Nc2ncc(Cl)c(Nc3cccnc3C(N)=O)n2)cc1N1CCN(C)CC1.Cl | 95% | 97% | 77%
7 | Cc1cccc2nc(-c3cccc(-c4ccc(NC(=O)C(C)CN5CCOCC5)cc4)c3)[nH]c12 (stereo not given) | 93% | 30% | 7%
8 | Cc1cc(N2CCCC2)nc(Nc2ccc(NC(=O)CC(C)C)cc2)n1 | 95% | 53% | 37%
9 | Cc1cc2c(NC(=O)NC3CCN(CCc4ccccc4Cl)CC3)cccc2cn1.Cl | 100% | 46% | 13%
10 | CN(c1ccc(NC(=O)c2cccc(F)c2)cc1)C1CCCN(Cc2cccc(O)c2)C1.O=C(O)C(F)(F)F (stereo not given) | 85% | 2% | 13%
11 | CN1CCCc2ccc(NC(=O)C=Cc3ccc(-c4ccc(F)cc4F)o3)cc2C1.O=C(O)C(F)(F)F | 98% | 20% | 8%
12 | OCCOCCNCc1cccc(C#Cc2cc3ncnc(Nc4ccc(OCc5cccc(F)c5)c(Cl)c4)c3s2)n1 | 96% | 46% | 35%
13 | COc1ccc(-c2ccc3c(-c4cccc(S(C)(=O)=O)c4)cnc(N)c3c2)cc1 | 89% | 12% | 41%
14 | COc1cc(F)c2ncc(Cl)c([C@@H](O)CN3CCC(NCc4cc5c(cn4)OCCO5)CC3)c2c1.Cl | 100% | 100% | 11%
15 | O=C(Nc1cc(F)cc(F)c1)N1CCOC(CCN2CCC3(CCc4ccccc43)CC2)(c2ccc(Cl)c(Cl)c2)C1 (stereo not given) | 100% | 86% | 32%
16 | COc1ccc(NC(=O)c2cc(NC(=O)C3(N)CC3)c(=O)n(Cc3ccc(C(N)=O)cc3)c2)cc1.O=C(O)C(F)(F)F | 95% | 72% | 21%
17 | CC1(C)C(=O)Nc2ccc3c(c21)CC1SC(=O)NN=C31 (stereo not given) | 96% | 92% | 6%
18 | CC(C)(C)c1cc(C(=O)N2CCN(c3cnccn3)CC2)n(Cc2ccccc2)n1 | 92% | 33% | 0%
19 | O=C(O)C(F)(F)F.c1cc(CNCCc2ccncc2)cc(-c2ccc(-c3nc4ccccc4[nH]3)cc2)c1 | 99% | 97% | 28%
20 | c1ccc2[nH]c(-c3ccc(-c4ccc(CN5CCCCC5)cc4)s3)nc2c1 | 100% | 69% | 41%

Row | SMILES | Inhibition (Plasmodium falciparum [1]) | Inhibition (Plasmodium falciparum [2]) | Inhibition (HepG2)
21 | Cl.N#Cc1ccc2c(c1)CCN(CCC1CCC(NC(=O)c3cc4ccc(Cl)cc4[nH]3)CC1)C2 (stereo not given) | 100% | 0% | 5%
22 | CC(C)C1=CC(=NOS(=O)(=O)c2ccccc2)C=C(C(C)C)C1=O | 92% | 74% | 23%
23 | CCOC(=O)c1ccc(NC(=O)NCCCC2CCCN(CCCCCNC(=O)/C=C/c3ccc(Cl)c(Cl)c3)C2)cc1 (stereo not given) | 96% | 30% | 14%
24 | O=C(Nc1ccccc1)N(Cc1ccc(-c2cccc(CNCc3ccc4c(c3)OCO4)c2)cc1)C1CCN(Cc2ccccc2)CC1.O=C(O)C(F)(F)F | 100% | 65% | 29%
25 | N#Cc1cc(C(=O)c2cc(Br)ccc2O)cn(C2CCCCC2)c1=O | 89% | 9% | 3%
26 | CN(CCN1CCCC1)c1nc2cc(-n3cnc4cc(-c5ccc(Cl)cc5)sc4c3=O)ccc2[nH]1.CS(=O)(=O)O | 93% | 15% | 76%
27 | C=CCc1cc(Br)ccc1OCCCOc1c(C)nc(N)nc1N.Cl | 94% | 96% | 56%
28 | CCN(CC)CCN(Cc1ccc(-c2ccc(C(F)(F)F)cc2)cc1)C(=O)Cn1c(SCc2ccc(F)cc2)cc(=O)c2ccccc21.O=C(O)C(O)C(O)C(=O)O | 100% | 70% | 50%
29 | CC1(C)C(N(O)C(=O)Nc2ccc(Cl)c(Cl)c2)N(c2ccc(Cl)c(Cl)c2)C(=O)N1CCc1ccccc1 (stereo not given) | 91% | 93% | 10%
30 | COc1ccc2c(NN=Cc3cccc(C)n3)ccnc2c1 | 96% | 51% | 0%
31 | N#Cc1cccc(NC(=O)c2cccc(S(=O)(=O)NC3CCN(CC4CCCCC4)C3)c2)c1.O=C(O)C(F)(F)F (stereo not given) | 100% | 27% | 29%
32 | CCOc1ccccc1NC(=O)Nc1ccc2c(c1)CCN(C1CCC1)CC2.Cl | 88% | 2% | 15%
33 | CCCCCCCCNCc1c(O)ccc2ccccc12.Cl | 99% | 94% | 0%
34 | CS(=O)(=O)c1cccc2sc(N3CCN(C(=O)c4ccc([N+](=O)[O-])o4)CC3)nc12 | 84% | 61% | 0%
35 | Cc1c(N=O)cc(C(C)(C)C)c(O)c1C(=O)Nc1ccc([N+](=O)[O-])cc1Cl | 100% | 98% | 72%
36 | COc1ccc(C(=O)N2CCN(c3ccc([N+](=O)[O-])c(NC4CC4)c3)CC2)cc1Br | 99% | 68% | 6%
37 | CCOc1ccc(-c2nonc2NC(=O)c2ccccc2OC)cc1OCC | 100% | 99% | 24%
38 | COc1ccc(Nc2ncc3c(-c4cccc(NC(=O)Cc5cccc(F)c5)c4)c[nH]c3n2)cc1OC | 100% | 68% | 24%
39 | FC(F)(F)c1ccc2[nH]c(-c3ccc(-c4ccc(CN5CCN(c6ccncc6)CC5)cc4)cc3)nc2c1.O=C(O)C(F)(F)F | 100% | 99% | 91%
40 | COc1ccc(Nc2nc(NC3CCN(Cc4ccccc4)CC3)cc(-c3ccncc3)n2)cc1 | 88% | 40% | 26%

Row | SMILES | Inhibition (Plasmodium falciparum [1]) | Inhibition (Plasmodium falciparum [2]) | Inhibition (HepG2)
41 | O=C(/C=C/c1ccc([N+](=O)[O-])cc1)N1CCC(NS(=O)(=O)c2ccc(F)cc2)CC1 | 96% | 0% | 0%
42 | Br.c1cc(C2=NC3CCCCC3N2)ccc1OCCCCCOc1ccc(C2=NC3CCCCC3N2)cc1 (stereo not given) | 100% | 23% | 80%
43 | COc1cc2nc(NCC3CCCO3)n3nc(-c4ccccc4)nc3c2cc1OC (stereo not given) | 92% | 97% | 0%
44 | O=C(NCc1ccccc1)NC(CCCN1CCC(Oc2cccc(Cl)c2)CC1)c1ccc(Cl)c(Cl)c1 (stereo not given) | 81% | 57% | 15%
45 | CCc1c(C)c2ccc3c(c2oc1=O)CN(CCc1ccc(F)cc1)CO3 | 94% | 85% | 0%
46 | COc1cc2nc(N3CCC(CNCc4ccc(-c5ccc(C(F)(F)F)cc5)cc4)CC3)nc(N)c2cc1OC | 99% | 100% | 99%
47 | Cc1cccc2nc(-c3ccc(-c4ccc(NC(=O)Nc5ccc(Cl)cc5)cc4)cc3)[nH]c12 | 100% | 100% | 52%
48 | COc1cc(C(=O)N2CCOC(CCN3CCc4c(c5ccccc5n4C)C3)(c3ccc(Cl)c(Cl)c3)C2)cc(OC)c1OC (stereo not given) | 87% | 68% | 16%
49 | CCC(=Cc1cccc([N+](=O)[O-])c1)C(=O)NCC1CCN(c2nc3cc(OC)c(OC)cc3c(=N)[nH]2)CC1.Cl | 100% | 62% | 25%
50 | N#Cc1ccc(NC(=O)NC2CCN(CCCCCNC(=O)/C=C/c3ccc(Cl)c(Cl)c3)CC2)cc1 | 98% | 4% | 15%
51 | Cc1nc(N)nc(N)c1Oc1cccc(Cl)c1.O=S(=O)(O)O | 94% | 0% | 49%
52 | CCNc1c2ccc(Cl)cc2nc2ccc(OC)cc12.Cl | 99% | 100% | 16%
53 | COc1ccc(C(=O)N2CCC(CN3CCOC(c4ccccc4)(c4ccccc4)C3)CC2)cc1 | 95% | 96% | 19%
54 | CN1CCN(c2ccnc3ccc(NC(=O)Nc4c(Cl)cccc4Cl)cc23)CC1 | 96% | 12% | 11%
55 | CCCNC(=O)Nc1cc2cc(-c3ccc(CN4CCCC4)cc3)ccc2n2c(C)nnc12 | 93% | 11% | 67%
56 | CCCc1cnc2nc(N)nc(N)c2c1C | 93% | 3% | 68%
57 | Cc1cc(N[C@@H](Cc2ccccc2)C(=O)NCc2cccc(F)c2)nc(NCCc2cccs2)n1.O=C(O)C(F)(F)F | 99% | 22% | 9%
58 | O=C(Cn1cc(C=C2SC(=NC3CCCC3)N(C3CCCC3)C2=O)c2ccccc21)N1CCCC1 | 100% | 100% | 5%
59 | FC(F)(F)c1ccc2[nH]c(-c3ccc(-c4ccc(CNCc5cnn(-c6ccccc6)n5)cc4)s3)nc2c1.O=C(O)C(F)(F)F | 100% | 89% | 27%
60 | Cc1[nH]c(C)c(-c2ccc(OCc3ccc(OC(F)(F)F)cc3)nc2)c(=O)c1Cl | 98% | 96% | 3%
